Assay results as given in PubChem BioAssay (NCATS).
A number with no mark means an inactive call. Calls follow the shape of the dose curve; as a rule, active = well fitted curve in the direction sought with a large enough effect; inconclusive = small, poorly fitted or top-dose-only effect, or another doubt; inactive = no such curve, though single readings can be large; an effect the other way counts as inactive or inconclusive.

Target: Alpha-galactosidase A (Homo sapiens) (UniProt P06280)
Assay: Counterscreen for Glucocerebrosidase Inhibitors: qHTS Assay for Human alpha-Galactosidase at pH 4.5 (AID 992); also: 0% is about no effect
Conditions: purified enzyme, fluorogenic substrate; series mostly up to 76.9 µM; activity change, negative = inhibition: at the top concentration
Summary of the method: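 Fluorogenic 4-MU alpha-D-galactoside (80 uM) hydrolysis, 2 nM enzyme, pH 4.5 citrate buffer + 0.005% Tween-20; 20 min RT; NaOH/glycine pH 10 stop; Ex365/Em440. Compounds titrated 0.7 nM–77 uM; Hill-equation AC50.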

Chain of Alpha-galactosidase A (Homo sapiens) (P06280 whole entry, looked up): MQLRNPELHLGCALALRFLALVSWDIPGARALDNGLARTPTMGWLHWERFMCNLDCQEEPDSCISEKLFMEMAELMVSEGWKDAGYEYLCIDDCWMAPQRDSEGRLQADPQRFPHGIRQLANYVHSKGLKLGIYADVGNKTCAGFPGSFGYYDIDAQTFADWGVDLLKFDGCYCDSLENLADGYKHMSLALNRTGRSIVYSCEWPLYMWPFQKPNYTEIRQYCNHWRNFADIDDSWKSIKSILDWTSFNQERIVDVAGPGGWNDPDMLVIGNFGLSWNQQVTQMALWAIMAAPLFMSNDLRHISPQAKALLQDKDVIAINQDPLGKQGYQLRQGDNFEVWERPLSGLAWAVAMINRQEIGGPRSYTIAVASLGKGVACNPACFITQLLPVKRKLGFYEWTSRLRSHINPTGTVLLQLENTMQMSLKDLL

Structure (SMILES) | activity change, negative = inhibition
Cn1c(=O)c2[nH]c(C3CCCC3)nc2n(C)c1=O | -1.11%
O=c1[nH]c(=O)c2nc3ccccc3nc2[nH]1 | 0.581%
NC(N)=NC(N)=Nc1ccccc1 | -0.951%
NC(N)=NC(N)=Nc1cccc(Cl)c1 | 3.28%
CCN(CC)CCCCCCCCOC(=O)c1cc(OC)c(OC)c(OC)c1 | -4.57%
NC(N)=[N+]1CCc2ccccc2C1 | 2.8%
O=C(O)C1=CCCN(CCON=C(c2ccccc2)c2ccccc2)C1 | -0.683%
COc1ccccc1N1CCN(CCCNc2c(C)c(=O)n(C)c(=O)n2C)CC1 | 0.911%
CN[C@H](CC(=O)O)C(=O)O | -0.739%
CN1CCN(c2nc3cc(C(F)(F)F)ccc3n3cccc23)CC1 | -3.85%
COc1cc(/C=C(\C#N)C(=O)c2ccc(O)c(O)c2)cc(I)c1O | -3.27%
O=C(O)/C(=C/c1c(C(=O)O)[nH]c2cc(Cl)cc(Cl)c12)c1ccccc1 | -2.89%
Cc1cc2c(cc1Cl)N(C(=O)Nc1ccnc3ccccc13)CC2 | -1.95%
Nc1nc2[nH]c(=O)cnc2c(=O)[nH]1 | -0.846%

Target: alpha-glucosidase (Oryza sativa, rice) (UniProt Q653V4)
Assay: Counterscreen for Glucocerebrosidase Inhibitors: qHTS Assay for Rice alpha-Glucosidase at pH 5.0 (AID 997);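 also: 0% = full activity with enzyme and -100% = basal without enzyme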
Conditions: rice alpha-glucosidase enzyme activity; series mostly up to 76.9 µM; activity change, negative = inhibition: at the top concentration
Summary of the method: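 Endpoint fluorogenic assay at pH 5.0: compounds (0.7 nM to 77 uM) titrated against 4 nM rice enzyme and 400 uM 4-MU-alpha-glucoside for 20 min at room temperature; NaOH/glycine stop, read ex 365/em 440 nm, Hill-fitted AC50.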

Structure (SMILES) | activity change, negative = inhibition
COc1cc(CC(=O)O)ccc1O | 2.01%
Cn1c(=O)c2[nH]c(C3CCCC3)nc2n(C)c1=O | -4.77%
O=c1[nH]c(=O)c2nc3ccccc3nc2[nH]1 | -1.01%
NOCC(=O)O | -1.79%
NC(N)=NC(N)=Nc1ccccc1 | -1.63%
N[C@H](C(=O)O)[C@H](O)C(=O)O | -2.23%
NC(N)=NC(N)=Nc1cccc(Cl)c1 | -1.29%
CCN(CC)CCCCCCCCOC(=O)c1cc(OC)c(OC)c(OC)c1 | -6.13%
COc1ccccc1N1CCN(CCCCNC(=O)c2ccc3ccccc3c2)CC1 | -7.17%
C[C@H](O)C(=O)C1=Nc2c(nc(N)[nH]c2=O)NC1 | 19%
c1ccc(CN2CCC3(CCCc4ccccc43)CC2)cc1 | -0.617%
O=C(O)c1ccccc1Nc1ccccc1 | -1.82%
NC(N)=[N+]1CCc2ccccc2C1 | -1.31%
O=C(O)C1=CCCN(CCON=C(c2ccccc2)c2ccccc2)C1 | 2.38%
COc1ccccc1N1CCN(CCCNc2c(C)c(=O)n(C)c(=O)n2C)CC1 | -1%
CN[C@H](CC(=O)O)C(=O)O | -1.93%
CN1CCN(c2nc3cc(C(F)(F)F)ccc3n3cccc23)CC1 | -5.65%
COc1cc(/C=C(\C#N)C(=O)c2ccc(O)c(O)c2)cc(I)c1O | -4.01%
O=C(O)/C(=C/c1c(C(=O)O)[nH]c2cc(Cl)cc(Cl)c12)c1ccccc1 | -4.45%
CC(=O)NCCc1c[nH]c2ccc(O)cc12 | -2.12%
Cc1cc2c(cc1Cl)N(C(=O)Nc1ccnc3ccccc13)CC2 | -2.07%
O=C(O)c1cccnc1C(=O)O | -3.5%
Nc1nc2[nH]c(=O)cnc2c(=O)[nH]1 | -1.24%
